{
  "source": "PubChem BioAssay (Tox21)",
  "note": "Active and inactive are the calls of the source. Where a call stands in place of a potency, no number is given. Calls come from the whole dose curve; as a rule, active = well fitted curve in the direction sought with a large enough effect in the repeat runs; inconclusive = weak or mixed curves; inactive = flat fitted curve, though single readings scatter.",
  "data": [
    {"experiment": "qHTS assay to test for compound auto fluorescence at 590 nm (red) in HepG2 cells (AID 720674)", "conditions": "HepG2 autofluorescence, red 540/590 nm, 1 h; series mostly up to 91.3 µM", "from_the_text": "U.S. Tox21 Program National Center for Advancing Translational Sciences [NCATS] NIH Chemical Genomics Center [NCGC] U.S. Environmental Protection Agency [EPA] National Institutes of Environmental Health Sciences [NIEHS] National Toxicology Program [NTP] U.S. Food and Drug Administration [FDA] Tox21 Assay Overview: Compound auto fluorescence often interferes with screening of the compound library against various biological targets and signaling pathways. Some of these compounds may have fluorophoric properties. Such properties may interfere with the assay outputs resulting in false positives and/or negatives. To decrease such complications and ensure the compound activities are relevant in terms of biological response, the Tox21 10K compound library was screened for auto fluorescence. From the fluorophores used as reporter signals in our screening assays, the auto fluorescence equivalencies of compounds against three fluorophores have been evaluated: Triamterene, Fluorescein and Rose Bengal sodium for blue, green and red fluorescence, respectively. The fluorescence intensities were measured using Excitation/Emission wavelengths at 405/460nm, 485/535nm and 540/590nm for blue, green and red labels, respectively. This assay includes the red fluorescence data.\nTox21 Assay Protocol Summary: 2,000 HepG2 cells in 5 uL of culture medium (MEM containing 10% FBS) per well were dispensed into black wall/clear bottom 1536-well plates using a Multidrop Combi Dispenser (ThermoFisher Scientific, Waltham, MA). The assay plates were incubated overnight at 37 C to allow cell attachment to the well bottom, followed by the transfer of 23 nL compound or DMSO vehicle by a pintool work station (Kalypsys , San Diego, CA). After the assay plates were incubated for 1 hr at 37 C and 5% CO2, fluorescence intensities in the assay plates were measured by an Envision (PerkinElmer, Shelton, CT) plate reader using three labels for measuring blue, green and red fluorescence at […] 460, 535 and 590 nm respectively.", "values": [
      {"smiles": "Cn1cnc([N+](=O)[O-])c1Sc1ncnc2nc[nH]c12", "Potency": "inactive"},
      {"smiles": "O=C(COc1ccc(Cl)cc1)N1CCN(Cc2ccc3c(c2)OCO3)CC1", "Potency": "inactive"},
      {"smiles": "CCCc1c(OCCCCc2nn[nH]n2)ccc(C(C)=O)c1O", "Potency": "inactive"},
      {"smiles": "O=C(c1ccc(OCCN2CCCCC2)cc1)c1c(-c2ccc(O)cc2)sc2cc(O)ccc12", "Potency": "inactive"},
      {"smiles": "O=c1oc(=O)c2cc3c(=O)oc(=O)c3cc12", "Potency": "inactive"},
      {"smiles": "CCC(C)c1ccccc1O", "note": "(stereo not given)", "Potency": "inactive"},
      {"smiles": "c1ccc2cc(Nc3ccc(Nc4ccc5ccccc5c4)cc3)ccc2c1", "Potency": "inactive"},
      {"smiles": "c1ccc2c(c1)Oc1ccccc1S2", "Potency": "inactive"},
      {"smiles": "O=C(OCc1ccccc1)c1ccccc1O", "Potency": "inactive"},
      {"smiles": "c1cc(-c2ccncc2)ccn1", "Potency": "inactive"},
      {"smiles": "CCCCOCCOCCO", "Potency": "inactive"},
      {"smiles": "COC(=O)C1=C(C)NC(C)=C(C(=O)OCCN(C)Cc2ccccc2)C1c1cccc([N+](=O)[O-])c1", "note": "(stereo not given)", "Potency": "inactive"},
      {"smiles": "O=CCCCC=O", "Potency": "inactive"},
      {"smiles": "CC(C)=CCC/C(C)=C\\CO", "Potency": "inactive"},
      {"smiles": "Nc1ccc(Nc2ccccc2)cc1", "Potency": "inactive"},
      {"smiles": "CNCCCC12CCC(c3ccccc31)c1ccccc12", "Potency": "inactive"},
      {"smiles": "Oc1ccc(O)cc1", "Potency": "inactive"},
      {"smiles": "CN1C(C(=O)Nc2ccccn2)=C(O)c2ccccc2S1(=O)=O", "Potency": "inactive"},
      {"smiles": "C[C@]12CC[C@H]3[C@@H](CCC4=CC(=O)CC[C@@]43C)[C@@H]1CC[C@@H]2C(=O)CO", "Potency": "inactive"},
      {"smiles": "CN(C)C(=N)N=C(N)N", "Potency": "inactive"},
      {"smiles": "O=C=Nc1ccc(Cc2ccc(N=C=O)cc2)cc1", "Potency": "inactive"},
      {"smiles": "OC[C@H]1O[C@@H]2O[C@H]3[C@H](O)[C@@H](O)[C@@H](O[C@H]4[C@H](O)[C@@H](O)[C@@H](O[C@H]5[C@H](O)[C@@H](O)[C@@H](O[C@H]6[C@H](O)[C@@H](O)[C@@H](O[C@H]7[C@H](O)[C@@H](O)[C@@H](O[C@H]8[C@H](O)[C@@H](O)[C@@H](O[C@H]1[C@H](O)[C@H]2O)O[C@@H]8CO)O[C@@H]7CO)O[C@@H]6CO)O[C@@H]5CO)O[C@@H]4CO)O[C@@H]3CO", "Potency": "inactive"},
      {"smiles": "C[Si](C)(C)O[Si](C)(C)C", "Potency": "inactive"},
      {"smiles": "CCCCc1oc2ccccc2c1C(=O)c1cc(I)c(OCCN(CC)CC)c(I)c1", "Potency": "inactive"},
      {"smiles": "O=C(/C=C/C=C/c1ccc2c(c1)OCO2)N1CCCCC1", "Potency": "inactive"},
      {"smiles": "Cc1ccc(C)c(O)c1C", "Potency": "inactive"},
      {"smiles": "C[C@]12CCC(=O)C=C1CC[C@@H]1[C@@H]2C(=O)C[C@@]2(C)[C@H]1CC[C@]2(O)C(=O)CO", "Potency": "inactive"},
      {"smiles": "Cc1c(C(N)=O)cc([N+](=O)[O-])cc1[N+](=O)[O-]", "Potency": "inactive"},
      {"smiles": "Cc1cccc([N+](=O)[O-])c1C", "Potency": "inactive"},
      {"smiles": "O=S(=O)(O)c1ccc(O)cc1", "Potency": "inactive"},
      {"smiles": "CCCCCCCCCCCO", "Potency": "inactive"},
      {"smiles": "NNc1ccc(C(=O)O)cc1", "Potency": "inactive"},
      {"smiles": "CCCCOCCOCCOCCO", "Potency": "inactive"},
      {"smiles": "CC(=O)CC/C=C(\\C)CCC=C(C)C", "Potency": "inactive"},
      {"smiles": "Cc1cccc(N(C)C(=S)Oc2ccc3ccccc3c2)c1", "Potency": "inactive"},
      {"smiles": "CCC(C)OC(=O)c1ccc(O)cc1", "note": "(stereo not given)", "Potency": "inactive"},
      {"smiles": "COC(=O)Nc1nc2ccc(S(=O)c3ccccc3)cc2[nH]1", "note": "(stereo not given)", "Potency": "inactive"},
      {"smiles": "CCCCNS(=O)(=O)c1ccccc1", "Potency": "inactive"},
      {"smiles": "C#C[C@]1(O)CC[C@H]2[C@@H]3CCC4=Cc5oncc5C[C@]4(C)[C@H]3CC[C@@]21C", "Potency": "inactive"},
      {"smiles": "C/C=C/C(=O)O", "Potency": "inactive"}
    ]}
  ]
}
